Measurements as given in ChEMBL document CHEMBL3988442, “University of Dundee, Small-Polar-MMV Screening Library” (2021).
In all, about 38,000 compounds went through this assay and about 1,200 (3.2%) showed an effect of 50% or more. The median lay at about -58%. Only a selection was taken, and strong results are over-represented in it overall.

tested on: Plasmodium falciparum; assay: Calibr Malaria Delayed Death Assay SOP; assay type: functional, organism-based; design: scale not given: in the data most compounds retested in dose-response had high values; details: concentration 4.99e-06 (unit not given; other assays of the set use mol/L)

Structure (SMILES) | Percent Effect
CCn1ccnc1CN1CCCC(CO)(Cc2cccc(Cl)c2)C1 (centres undefined) | 76.24%
CO[C@H]1CCN(Cc2nccs2)C[C@@H]1Cc1ccccc1 | -31.89%
CC(c1ccc(C(F)(F)F)cc1)N1CCN(CCS(C)(=O)=O)CC1 (centres undefined) | -72.63%
COCCNS(=O)(=O)c1cccc2c1CN(C(=O)c1cc(C)on1)CC2 | -82.56%
COc1cccc(OCC(=O)N(C)c2cccnc2)c1 | -135.2%
CN(C)[C@H]1CCCCN(C(=O)COCc2nc3cc(F)ccc3[nH]2)C1 | -11.74%
O=C(NCC1(O)CCSC1)c1cccc(-n2cccn2)c1 (centres undefined) | -128.5%
COCC(O)CN(C)c1ccnc2cc(Br)ccc12 (centres undefined) | 94.48%
CC1CCN(C(CNC(=O)CCn2cccn2)c2cccs2)CC1 (centres undefined) | -77%
Cc1cc(NCCc2nc(C)cs2)nc(-c2cccnc2)n1 | -152.4%
CCCN(CCC)c1ncc(S(=O)(=O)c2ccc(OC)cc2)c(N)n1 | 66.8%
CCC(O)CN1CCN(C(=O)Cc2cc(Cl)ccc2OC)CC1 (centres undefined) | -20.59%
CCCn1ncc(CN2CCCCC2CCCOC)c1C (centres undefined) | -4.874%
CCN1CCC(Cn2ccc3c(OC)c(OC)ccc3c2=O)C1 (centres undefined) | 20.65%
CC(C)C(=O)NCCC(=O)N1CCN(c2ccccn2)CC1 | -182.3%
Cn1cccc1C(O)CNC(=O)COc1ccccc1F (centres undefined) | -31.9%
NC(=O)C1Cn2ccnc2C2(CCN(C(=O)c3ccncc3)CC2)O1 (centres undefined) | -59.21%
O=C(C1CC(=O)N(c2n[nH]c3cc(Br)ccc23)C1)N1CCSCC1 (centres undefined) | -122.2%
CCOCCN1CCN(CCc2ccc3c(c2)CCO3)CC1 | -44.63%
O=S(=O)(Nc1ccc2c(c1)OCCO2)N1CCCCC1 | -170%
O=C(Cc1csc(-c2ccco2)n1)N1CCCC1Cn1cccn1 (centres undefined) | -188.1%
COc1cc(N2C[C@H]3CCC[C@@H](CN4CCOCC4)[C@H]3C2)ncn1.O=C(O)C(F)(F)F | -88.21%
Cc1nc(N(C)C)nc(C)c1NS(=O)(=O)c1ccccc1Cl | -104.4%

Structure (SMILES) | Percent Effect
Cc1ncc(C(=O)N2CCCC(n3cccn3)C2)s1 (centres undefined) | -29.56%
Cc1noc(C(C)C)c1C(=O)NCCCOC(C)C | -142.4%
Cc1occc1-c1nnc2n1NC(N)=C(C#N)S2 | -74.61%
Cc1cc(N2CCC3(CCCN(C4CCOCC4)C3=O)C2)ccn1 (centres undefined) | -85.7%
Cc1c(CN2CCCCC2)c(O)n(CCCO)c(=O)c1C#N | -126.8%
Cc1ccsc1C(O)CNC(=O)Cc1ccc(S(=O)(=O)C(C)C)cc1 (centres undefined) | 0.3509%
CCc1nc(N2CCC3(CCC(=O)N(Cc4ccncc4)C3)CC2)no1 | -12.44%
CC(C)=CCN1CCC2(CC1)CC(=O)N(Cc1cc(F)cc(F)c1)C2 | 74%
CCn1cncc1C1CC(=O)Nc2c1c(C)nn2-c1ccc(C)cc1 (centres undefined) | -199.9%
C1CCC(c2nc3c(c(N4CCN5CCCC5C4)n2)CCNCC3)C1 (centres undefined) | 77.28%
COc1cccc(CN2CCCC2c2c(C)nn(C)c2C)c1 (centres undefined) | 21.41%
CC(C)CC(=O)N1CC[C@H]2N(C)CC[C@@]2(C(=O)Nc2cccnc2)CC1.O=C(O)C(F)(F)F.O=C(O)C(F)(F)F | 15.37%
COc1ncccc1CNC1CCc2c(ccc(=O)n2CC2CC2)C1.O=C(O)C(F)(F)F.O=C(O)C(F)(F)F (centres undefined) | -69.76%
Cc1cc2nc(-c3ccccc3)cc(NCC3CCCOC3)n2n1 (centres undefined) | 20.07%
Cc1nnc(SC2CCc3ccccc3NC2=O)o1 (centres undefined) | -88.91%
COc1ccc(Br)cc1CC(=O)N1CCCC1 | -142.1%
CCN(C(=O)CN1CCCC1c1ccc(F)cc1)c1ccccc1C (centres undefined) | -25.99%
CC(C)n1c2ccccc2c2c1cc(C(=O)NC1CC1)n2C(=O)N(C)C | -14.52%
Cc1ncoc1C(=O)N1CC[C@@H](O)[C@@H](O)[C@H](N2CCC(F)(F)CC2)C1 | -177.2%
CCOCCNCC1CCN(CCO)CC1 | -86.72%
O=C1CC(c2ccc3c(c2)OCO3)c2c(n3ccsc3nc2=O)N1 (centres undefined) | -91.85%
NCCn1cc(C(=O)N2CCCCCC2c2cccc(F)c2)nn1 (centres undefined) | -109.1%
CCN(CC)Cc1ccccc1NC(=O)N(C)Cc1ccc(OC)cc1 | 39.65%

Structure (SMILES) | Percent Effect
CN1CCC(N(Cc2ccco2)S(=O)(=O)c2ccc(Cl)cc2)CC1 | 54.64%
N[C@@H](C(=O)N1CCN(c2ccccc2Cl)C(=O)C1)c1ccccc1 | -16.48%
Cc1nc(C)n(CC2CCCN(Cc3ncc(C(C)(C)C)o3)C2)n1 (centres undefined) | -87.32%
CC(C)[C@@H]1CN(CCOc2ccc(Cl)cc2)C[C@H]1NS(C)(=O)=O | 45.65%
CC(=O)Nc1ccc(CNCC(O)c2ccc(C)cc2)cc1 (centres undefined) | -93.75%
Cc1cccc(CN2CC3(CCN(S(=O)(=O)C4CC4)CC3)OCC2=O)n1.O=C(O)C(F)(F)F | -75.59%
CCNc1ccnc(NC2CCN(CC(N)=O)CC2)n1 | -56.83%
Cc1ccc(CNC(=O)CN(C)CC2CCN(CCO)CC2)s1 | -11.16%
Cc1nc(CN2CCC23CCN(Cc2ccco2)CC3)cs1 | -38.18%
COc1cc(CNC(C)Cn2ccnc2)cc2c1OCO2.Cl (centres undefined) | -50.32%
CC1CC(=O)c2cc(C(=O)N3CCc4ccccc43)c(=O)[nH]c2C1 (centres undefined) | -103.7%
O=C(Nc1ccccn1)C1CCN(Cc2cc3c(cc2O)OCO3)CC1 | -119.6%
Cn1cc(Br)c(C(=O)NCCCn2cc(Cl)cn2)n1 | -63.62%
N#Cc1c[nH]nc1NCc1ccc2c(c1)OCO2 | -94.84%
CN(C)C(=O)CC1CC2(CCN(Cc3ccco3)CC2)c2ccccc21.O=C(O)C(F)(F)F (centres undefined) | 24.78%
Cn1[nH]c(Br)c2/c(=N\CCN)ncnc1-2 | -80.01%
Cn1cnc(S(=O)(=O)N2CCN(Cc3ccco3)CC2)c1Cl | -15.28%
CCOCc1ncn2c1CN(C(=O)Nc1cccc(F)c1)CC2 | -77.13%
CCC(CC)C(=O)NCCC(=O)N1CCN(c2ccccn2)CC1 | -127.9%
Cc1nc2ccccc2n1Cc1cc(C(=O)N(C)C2CCOC2)n[nH]1 (centres undefined) | -89.66%
Cn1c(CN2CCCCCC2)cc(=O)c(O)c1CN1CCCC1 | 59.19%
CN(Cc1ccccn1)C1CCC[C@@H]2CN(CC3CC3)C[C@H]12.O=C(O)C(F)(F)F.O=C(O)C(F)(F)F (some centres undefined) | 68.03%
Oc1ccc(Cl)cc1CNCc1ccccc1Cl | 75.8%

Structure (SMILES) | Percent Effect
Cn1cc(CN2C[C@@H]3COC[C@]3(COCC3CC3)C2)cn1.O=C(O)C(F)(F)F | -16.85%
NC(=O)c1ccc(CN2CCC(N3CCCCC3)CC2)cc1 | -16.53%
Cc1cc(CN(C)C2CCCN(Cc3noc(C)n3)C2)no1 (centres undefined) | -96.62%
CCCOc1ccccc1CN[C@@H]1CCC[C@H]1Cc1cc(C)no1.O=C(O)CC(O)(CC(=O)O)C(=O)O | 84.13%
COc1ccccc1C(=O)NC(c1ccccn1)[C@H]1CC[C@H](CN)CC1 (some centres undefined) | -2.636%
CC(C)[C@H](CO)Nc1nccc(-c2c[nH]nc2-c2ccncc2)n1 | 83.09%
Cc1cc(-c2cnn(CCNC(=O)Cc3ccccn3)c2C2CC2)on1 | -41.77%
Cc1cnc(N2C(=O)CSC2c2cccs2)s1 (centres undefined) | -26.83%
CN(C)S(=O)(=O)N1CC[C@]2(O)CCN(CCc3cccc(F)c3)C[C@@H]2C1 | 52.04%
C=C(C)CN1CCCC(NS(C)(=O)=O)C1 (centres undefined) | -112.5%
CC(C)CN1C(=O)CC[C@]12CC[C@@H](NC(=O)NCc1cccnc1)CC2.O=C(O)C(F)(F)F | -179.5%
CNc1cc(C)nc(N2C[C@H](NC(=O)C3CCOCC3)[C@@H](C3CC3)C2)n1 | -47.54%
COc1ccc(C[C@H]2CN(c3cc(OC)ncn3)CC[C@@H]2OC)cc1.O=C(O)C(F)(F)F | -3.62%
Cc1nc2c(N3CCN(Cc4ccccc4)CC3)nc(N)nc2n1C | -81.58%
Cn1cc(CN2CCC3(CCCCN3S(C)(=O)=O)CC2)cn1 | -156.9%
Cn1cc(C[C@H]2[C@H](O)CCN2Cc2ccc(F)cc2)cn1.O=C(O)C(F)(F)F | 1.719%
CC(Cc1ccccc1F)C(=O)Nc1cccc(OCC(N)=O)c1 (centres undefined) | -53.66%
Cc1cccc(CNC2CC3(CCN(CCO)CC3)c3ccccc32)n1.O=C(O)C(F)(F)F.O=C(O)C(F)(F)F (centres undefined) | 77.51%
CC(C)CC(NCc1cscn1)c1ccccn1 (centres undefined) | 28.89%
CN1[C@H](CN2CCCC2)C[C@@H]2CN(Cc3ccoc3)CC[C@@H]21.O=C(O)C(F)(F)F.O=C(O)C(F)(F)F.O=C(O)C(F)(F)F | 57.43%
